Shown are actives, neighbours in structure and some others; about 32% of the full set was active somewhere.
CYP2C9 inh: inhibitors of human CYP2C9 | P11712 | CYP2C9 Supersomes, luciferin-H conversion, luminescence | inhibition, % at 5 µM | actives 20% (n = 96,000) | AID 777;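 active = blocking of liver enzyme CYP2C9 beyond about 50% at 5 µM, limit read from the data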
Target sequence (P11712 whole entry, looked up): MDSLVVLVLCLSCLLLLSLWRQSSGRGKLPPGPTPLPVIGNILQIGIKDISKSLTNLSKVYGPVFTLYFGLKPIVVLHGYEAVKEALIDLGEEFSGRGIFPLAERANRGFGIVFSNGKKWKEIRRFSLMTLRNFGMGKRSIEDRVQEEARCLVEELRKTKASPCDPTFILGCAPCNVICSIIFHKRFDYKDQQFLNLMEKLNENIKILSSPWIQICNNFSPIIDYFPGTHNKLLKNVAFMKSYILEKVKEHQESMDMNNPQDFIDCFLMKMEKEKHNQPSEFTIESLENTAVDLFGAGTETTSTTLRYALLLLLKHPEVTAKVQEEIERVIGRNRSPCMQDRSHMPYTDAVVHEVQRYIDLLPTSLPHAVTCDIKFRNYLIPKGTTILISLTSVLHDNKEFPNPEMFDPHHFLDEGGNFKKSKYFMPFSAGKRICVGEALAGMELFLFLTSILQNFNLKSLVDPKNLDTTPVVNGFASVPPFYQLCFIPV
CYP2C9 activ: increases human cytochrome P450 2C9 activity. AID 1024. recombinant CYP2C9, luciferin-H conversion, luminescence; hits give high values; factor 1 = untreated enzyme, 0 = blocked. activation factor at 5 µM. P11712. actives 1.4% (n = 96,000);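 active = activation factor of 2 or more for CYP2C9 at a 5 µM dose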;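 note: 0 = sulfaphenazole-blocked wells and 1 = vehicle-only wells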
PostGolgi ctrl: growth of the yeast control strain, post-Golgi counter-screen | efflux-deficient yeast background strain, growth absorbance A615, 16 h | inhibition, % at 10 µM | actives 5% (n = 98,000) | AID 738
CYP2C19 inh: human CYP2C19 inhibition; CYP2C19 Supersomes, luciferin-H EGE luminescence, 30 min; inhibition, % at 5 µM; actives 21% (n = 96,000); AID 778;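 active = CYP2C19 inhibition above a set limit at 5 µM in the primary screen, cut at about 50% in these data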;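 note: plate controls were negative control wells for no effect and 2.5 mM tranylcypromine positive control for full effect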
PostGolgi yeast: growth inhibition of a yeast mutant, post-Golgi transport screen; post-Golgi transport phenotypic cell assay; inhibition, % at 10 µM; actives 0.9% (n = 98,000); AID 739;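 note: yeast cells grown in 1536-well plates; yeast grown about 18 h at 30C before absorbance read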
CYP2C19 act: increases human CYP2C19 enzyme activity | 96,000 tested, under 10 active | activation factor at 5 µM | recombinant CYP2C19, luciferin-H EGE luminescence; hits give high values; 0 = fully inhibited enzyme, 1 = untreated enzyme | P33261;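 active = activation factor of at least 2 at 5 µM in the primary screen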;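 note: 0 = wells with 2.5 mM tranylcypromine and 1 = vehicle-only wells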
* = called active by the depositor; x = not tested or not shown. Cut-off read from the data, not from the text of the source, unless noted: active = inhibition above about 30%; inactive = the rest.

SMILES	CYP2C9 inh	CYP2C9 activ	PostGolgi ctrl	CYP2C19 inh	PostGolgi yeast	CYP2C19 act
Cn1c(CNc2ccccc2)cc(=O)n(C)c1=O	2.3	1	19.8	8.8	4.0	0.9
COC(=O)c1cccnc1N1CCN(c2ccccc2F)CC1	22.5	0.8	1.1	82.1*	25.1	0.2
N#Cc1c(N2CCOCC2)nc(-c2ccco2)c2c1CCCC2	67.0*	0.3	7.7	21.2	-0.3	0.8
BrC(=C\c1ccccc1)/C=N/N1CCN(c2ccccn2)CC1	-3.5	1	37.7*	21.8	-4.3	0.8
CN(C)S(=O)(=O)N1CCN(C(=O)N2CCOCC2)CC1	2.8	1	-1.9	-2.3	-0.8	1
Cc1cccc(OCC(=O)N2CCC(N3CCOCC3)CC2)c1	-2.8	1	12.9	5.7	-6.4	0.9
CCN(CC)S(=O)(=O)c1cccc(C(=O)Nc2ccc(C#N)cc2)c1	39.5	0.6	11.7	22.3	-3.3	0.8
O=C(Oc1cccnc1)c1cc(S(=O)(=O)N2CCCCC2)ccc1Cl	11.1	0.9	5.8	0.6	-2.4	1
N#CC1=C(N)OC2=C(CC/C2=C\c2ccccc2)C1c1ccccc1 (stereo not given)	70.0*	0.3	12.1	25.6	4.7	0.7
CCCCn1nnnc1NCc1cccc(OC)c1OC	61.9*	0.4	8.9	84.7*	1.1	0.2
COc1ccc2nc3c(cc2c1)c(NC(=O)C1CCCO1)nn3CC(C)C (stereo not given)	66.4*	0.3	9.4	48.5	-3.7	0.5
COc1ccc(NC(=O)C2=C(C)Nc3ncnn3C2c2ccccc2C(F)(F)F)c(OC)c1 (stereo not given)	45.1	0.5	7.7	38.5	-6.4	0.6
Nn1c(SC/C=C/c2ccccc2)nnc1-c1ccco1	-10.2	1.1	5.2	29.4	11.0	0.7
c1ccc2c(c1)C(=Nn1cnnc1)c1ccccc1-2	22.8	0.8	-10.8	43.7	x	0.6
O=C(Nc1ccc2c(c1)OCO2)C1CCCN1C(=O)OCc1ccccc1 (stereo not given)	80.9*	0.2	7.0	99.1*	1.4	0
CCCn1nc(NC(=O)c2cccs2)c2cc3cc(OC)ccc3nc21	56.4*	0.4	26.7	17.9	0.8	0.8
CCOc1cc2[nH]c(=O)n(CCCCC(=O)N3CCCCCC3)c(=O)c2cc1OCC	x	x	-1.0	x	9.3	x
O=C(CCC(=O)c1ccc(F)cc1)Nc1cc(Cl)cc(Cl)c1	46.3	0.5	6.8	52.2*	4.0	0.5
COC(=O)c1cccc(NC(=O)CSc2nnc(COc3ccccc3)n2C)c1	12.1	0.9	3.7	2.0	0.0	1
CC(=O)Nc1cc(-c2nn3c(C)nnc3s2)ccc1C	-18.8	1.2	0.9	5.6	10.8	0.9
CCS(=O)(=O)n1nc(-c2ccc(Cl)cc2)nc1SC	36.4	0.6	-4.5	37.3	4.0	0.6
CN=C1SC(CC(=O)Nc2cccc(C(F)(F)F)c2)C(=O)N1C (stereo not given)	-286.3	3.9*	19.5	32.6	-5.8	0.7
Cc1cc(=O)oc(C)c1C(=O)Nc1ccc2ncccc2c1	10.4	0.9	1.6	-18.3	5.0	1.2
CCOC(=O)c1ccc(NC(=O)CSc2nc3c(c(=O)n2-c2ccccc2OC)SCC3)cc1	40.9	0.6	x	31.6	x	0.7
Cc1cc(C)cc(NC(=O)c2nnn(Cc3cc(C)ccc3C)c2N)c1	68.5*	0.3	37.0*	31.4	-7.8	0.7
SMILES	CYP2C9 inh	CYP2C9 activ	PostGolgi ctrl	CYP2C19 inh	PostGolgi yeast	CYP2C19 act
O=C(CSc1nnc(COc2cccc3ccccc23)o1)N1c2ccccc2CCc2ccccc21	54.2*	0.5	2.3	22.1	6.4	0.8
CCN(CC(=O)NCCc1ccc(S(N)(=O)=O)cc1)Cc1nc2ccccc2c(=O)[nH]1	65.9*	0.3	3.0	13.3	-3.9	0.9
CCOCCCNCC(=O)Nc1ccccc1N1CCOCC1	-21.9	1.2	6.0	0.4	-1.4	1
Cn1cccc1/C=N/n1cnnc1	0.3	1	3.3	0.3	10.5	1
O=C(c1ccccc1C(F)(F)F)N1CCN(S(=O)(=O)c2ccccc2)CC1	7.1	0.9	1.8	87.0*	1.8	0.1
OC(C#CCN1CCOCC1)(c1ccccc1)C1CC1 (stereo not given)	-5.4	1.1	10.5	57.3*	-2.8	0.4
c1ccc(-c2nn3c(Cn4nnc5ccccc54)nnc3s2)nc1	38.7	0.6	3.9	78.5*	-6.6	0.2
Cc1ccc(CN2CCNC2=O)cc1	11.7	0.9	6.1	2.9	-7.5	1
Cc1nn(Cc2ccccc2Cl)c2sc(C(=O)OC3CCCC3=O)cc12 (stereo not given)	84.2*	0.2	7.6	98.1*	-3.4	0
COc1cc2c(cc1OC)C(COc1ccc3c(C)cc(=O)oc3c1)N(C(=O)c1ccco1)CC2 (stereo not given)	x	x	8.2	x	-0.8	x
COc1ccc(-c2nnc(SCC(=O)NC(C)c3ccccc3)o2)cc1 (stereo not given)	-31.8	1.3	14.9	59.2*	1.2	0.4
C(=N\N1CCN(C2c3ccccc3-c3ccccc32)CC1)/c1ccccn1	27.0	0.7	30.6*	6.7	-9.2	0.9
CC(C)(C)C(=O)C(Cc1ccccc1)n1cncn1 (stereo not given)	56.0*	0.4	45.4*	30.8	51.1*	0.7
O=S(=O)(CCN(CCS(=O)(=O)C(F)(F)F)CC1CCCO1)C(F)(F)F (stereo not given)	-9.1	1.1	15.4	3.2	-3.4	1
Cn1c(SCC(=O)N2CCN(c3ccccc3)CC2)nnc1-c1ccccc1	3.9	1	9.3	1.0	4.8	1
O=C(Nc1ccccc1)NC1(C(=O)NCc2ccco2)CCCCC1	40.3	0.6	0.5	14.8	1.3	0.9
O=C(Nc1cccnc1)C1CCCN1S(=O)(=O)c1ccc(Cl)c(Cl)c1 (stereo not given)	69.2*	0.3	4.5	15.4	-0.5	0.8
COc1cccc(-c2nc(NCC3CCCO3)c3ccccc3n2)c1O (stereo not given)	x	x	43.1*	x	7.4	x
N#C/C=C(/N)N1CCN(c2ccc(Cl)c(Cl)c2)CC1	28.2	0.7	3.3	32.9	32.4*	0.7
Cc1ccc(CSc2nnc(-c3cccnc3)o2)cc1	58.2*	0.4	2.3	70.5*	15.7	0.3
COC(=O)c1[nH]c2c(c1C)C(=O)CC(c1cccs1)C2 (stereo not given)	37.7	0.6	16.9	44.2	17.8	0.6
COC(=O)C(C)Sc1nnc(Cc2cc(=O)[nH]c(=O)[nH]2)n1-c1cc(C)ccc1C (stereo not given)	-1.4	1	-4.2	1.3	-18.9	1
O=C(c1ccccc1)N(Cc1ccc(F)cc1)C1CCS(=O)(=O)C1 (stereo not given)	1.9	1	7.1	36.2	5.8	0.6
Cc1ccc(S(=O)(=O)Oc2ccc3c(c2)O/C(=C\c2cccnc2)C3=O)cc1	91.1*	0.1	6.1	72.5*	2.0	0.3

Screening results: PubChem BioAssay, several laboratories
